Measurements: the supplement of paper PMC11628255, “Interference of metal ions on the bioluminescent signal of firefly, Renilla, and NanoLuc luciferases in high-throughput screening assays” (Frontiers in Chemistry, 2024)
± gives the standard deviation of the averaged measurements.

What was measured:
[1] = tested on: NanoLuc luciferase (NLuc); assay: residual bioluminescent signal relative to negative (DMSO) control; higher = less interference (more residual luciferase signal)
Outline: (§1)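 Metal salts in water were tested at 0.01, 1 and 5 mM final against purified firefly, NanoLuc or Renilla luciferase, with a 10 min room-temperature pre-incubation and a luminescence read 10 min after substrate addition. Each value of residual signal is a well's luminescence as a percentage of the plate's mean vehicle-only signal.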

[2] = tested on: Renilla luciferase (RLuc); assay: as above
Outline: as §1

[3] = metal salt concentration 0.01 mM, HEPES conditions (100 mM HEPES, 0.1% BSA, pH 7.5)
[4] = metal salt concentration 0.01 mM, screening conditions (PBS, 0.1% BSA, pH 7.4)
[5] = metal salt concentration 1 mM, HEPES conditions (100 mM HEPES, 0.1% BSA, pH 7.5)
[6] = metal salt concentration 1 mM, screening conditions (PBS, 0.1% BSA, pH 7.4)
[7] = metal salt concentration 5 mM, HEPES conditions (100 mM HEPES, 0.1% BSA, pH 7.5)
[8] = metal salt concentration 5 mM, screening conditions (PBS, 0.1% BSA, pH 7.4)
[9] = metal salt concentration 0.01 mM, HEPES conditions (100 mM HEPES, 0.05% BSA, 0.3 M sodium ascorbate, pH 7.5)
[10] = metal salt concentration 0.01 mM, screening conditions (50 mM Tris-HCl, […] KH2PO4, […] NaCl, 0.25 mM EDTA, 0.1% BSA, 0.3 M sodium ascorbate, pH 7.4)
[11] = metal salt concentration 1 mM, HEPES conditions (100 mM HEPES, 0.05% BSA, 0.3 M sodium ascorbate, pH 7.5)
[12] = metal salt concentration 1 mM, screening conditions (50 mM Tris-HCl, […] KH2PO4, […] NaCl, 0.25 mM EDTA, 0.1% BSA, 0.3 M sodium ascorbate, pH 7.4)
[13] = metal salt concentration 5 mM, HEPES conditions (100 mM HEPES, 0.05% BSA, 0.3 M sodium ascorbate, pH 7.5)
[14] = metal salt concentration 5 mM, screening conditions (50 mM Tris-HCl, […] KH2PO4, […] NaCl, 0.25 mM EDTA, 0.1% BSA, 0.3 M sodium ascorbate, pH 7.4)

O=S(=O)([O-])[O-].[Mn+2] [manganese(II) sulfate]
residual bioluminescent signal [1, 3]: 93.9 ± 2.1% | residual bioluminescent signal [1, 4]: 96.1 ± 2.1% | residual bioluminescent signal [1, 5]: 95 ± 3% | residual bioluminescent signal [1, 6]: 92.7 ± 1.3% | residual bioluminescent signal [1, 7]: 96 ± 1.4% | residual bioluminescent signal [1, 8]: 73.4 ± 2.1% | residual bioluminescent signal [2, 9]: 112 ± 9.2% | residual bioluminescent signal [2, 10]: 103 ± 12% | residual bioluminescent signal [2, 11]: 101 ± 3.7% | residual bioluminescent signal [2, 12]: 102 ± 5.1% | residual bioluminescent signal [2, 13]: 71.9 ± 9.5% | residual bioluminescent signal [2, 14]: 108.6 ± 0.66%

O.O.O.O.O.O.O.O=S(=O)([O-])[O-].[Mg+2] [magnesium sulfate]
residual bioluminescent signal [2, 9]: 85.7 ± 4.6% | residual bioluminescent signal [2, 10]: 88.5 ± 5.2% | residual bioluminescent signal [2, 11]: 99.3 ± 11% | residual bioluminescent signal [2, 12]: 93.1 ± 12% | residual bioluminescent signal [2, 13]: 97.7 ± 5.9% | residual bioluminescent signal [2, 14]: 109 ± 27%

[Cl-].[Na+] [sodium chloride]
residual bioluminescent signal [2, 9]: 97.4 ± 13% | residual bioluminescent signal [2, 10]: 91.3 ± 5.2% | residual bioluminescent signal [2, 11]: 104 ± 18% | residual bioluminescent signal [2, 12]: 88.6 ± 1.3% | residual bioluminescent signal [2, 13]: 111 ± 5% | residual bioluminescent signal [2, 14]: 94.4 ± 11%

CC#N.CC#N.CC#N.CC#N.F[B-](F)(F)F.[Cu+] [tetrakis(acetonitrile)copper(I) tetrafluoroborate]
residual bioluminescent signal [2, 9]: 98.7 ± 11% | residual bioluminescent signal [2, 10]: 103 ± 2.8% | residual bioluminescent signal [2, 11]: 0.774 ± 0.32% | residual bioluminescent signal [2, 12]: 0.538 ± 0.36% | residual bioluminescent signal [2, 13]: 1.06 ± 0.76% | residual bioluminescent signal [2, 14]: 0.628 ± 0.43%

[Cl][Pt-2]([Cl])([Cl])[Cl].[K+].[K+] [potassium tetrachloroplatinate(II)]
residual bioluminescent signal [1, 3]: 91.45 ± 0.79% | residual bioluminescent signal [1, 4]: 99.8 ± 2.3% | residual bioluminescent signal [1, 5]: 8.06 ± 0.51% | residual bioluminescent signal [1, 6]: 7.81 ± 1.1% | residual bioluminescent signal [1, 7]: 7.52 ± 0.31% | residual bioluminescent signal [1, 8]: 5.07 ± 0.66% | residual bioluminescent signal [2, 9]: 93.6 ± 1.9% | residual bioluminescent signal [2, 10]: 96.1 ± 1.4% | residual bioluminescent signal [2, 11]: 16.3 ± 9.4% | residual bioluminescent signal [2, 12]: 8.11 ± 2.9% | residual bioluminescent signal [2, 13]: 3.38 ± 2.1% | residual bioluminescent signal [2, 14]: 1.17 ± 0.82%

O=C([O-])[O-].[Cs+].[Cs+] [caesium carbonate]
residual bioluminescent signal [2, 9]: 91.5 ± 6.8% | residual bioluminescent signal [2, 10]: 94.9 ± 6.5% | residual bioluminescent signal [2, 11]: 100 ± 11% | residual bioluminescent signal [2, 12]: 93 ± 4.2% | residual bioluminescent signal [2, 13]: 87.4 ± 1.1% | residual bioluminescent signal [2, 14]: 87.8 ± 5.2%

[Cl][Fe]([Cl])[Cl] [iron(III) chloride]
residual bioluminescent signal [2, 9]: 91.5 ± 7.9% | residual bioluminescent signal [2, 10]: 94.1 ± 10% | residual bioluminescent signal [2, 11]: 2.32 ± 0.56% | residual bioluminescent signal [2, 12]: 39.9 ± 12% | residual bioluminescent signal [2, 13]: 0.985 ± 0.12% | residual bioluminescent signal [2, 14]: 0.807%

O=C([O-])[O-].[K+].[K+] [potassium carbonate]
residual bioluminescent signal [1, 3]: 91.3 ± 2.9% | residual bioluminescent signal [1, 4]: 100 ± 4% | residual bioluminescent signal [1, 5]: 92.1 ± 8.9% | residual bioluminescent signal [1, 6]: 97.6 ± 3% | residual bioluminescent signal [1, 7]: 95.6 ± 1.7% | residual bioluminescent signal [1, 8]: 96.6 ± 3.6% | residual bioluminescent signal [2, 9]: 90.4 ± 4.2% | residual bioluminescent signal [2, 10]: 88.9 ± 2.2% | residual bioluminescent signal [2, 11]: 93.2 ± 9.6% | residual bioluminescent signal [2, 12]: 92.2 ± 5.6% | residual bioluminescent signal [2, 13]: 96.4 ± 7% | residual bioluminescent signal [2, 14]: 76.8 ± 4.4%

O=S(=O)([O-])[O-].[Fe+2] [iron(II) sulfate]
residual bioluminescent signal [2, 9]: 83.1 ± 2.5% | residual bioluminescent signal [2, 10]: 99.5 ± 4% | residual bioluminescent signal [2, 11]: 2.25 ± 0.97% | residual bioluminescent signal [2, 12]: 13.5 ± 2.4% | residual bioluminescent signal [2, 13]: 0.704 ± 0.68% | residual bioluminescent signal [2, 14]: 0.762 ± 0.34%

[Cl][Fe][Cl] [iron(II) chloride]
residual bioluminescent signal [2, 9]: 62.9 ± 8.6% | residual bioluminescent signal [2, 10]: 85.9 ± 6.2% | residual bioluminescent signal [2, 11]: 1.9 ± 1.7% | residual bioluminescent signal [2, 12]: 3.45 ± 1.9% | residual bioluminescent signal [2, 13]: 0.774 ± 0.53% | residual bioluminescent signal [2, 14]: 0.404 ± 0.27%

O.O.O.O.O.O.O.O.O.O.O=S(=O)([O-])[O-].[Na+].[Na+] [sodium sulfate]
residual bioluminescent signal [1, 3]: 96 ± 3.7% | residual bioluminescent signal [1, 4]: 96.8 ± 5% | residual bioluminescent signal [1, 5]: 96.8 ± 4% | residual bioluminescent signal [1, 6]: 96 ± 4.3% | residual bioluminescent signal [1, 7]: 98.4 ± 1.1% | residual bioluminescent signal [1, 8]: 95.6 ± 4.4% | residual bioluminescent signal [2, 9]: 112 ± 4.9% | residual bioluminescent signal [2, 10]: 111 ± 1.9% | residual bioluminescent signal [2, 11]: 75.1 ± 66% | residual bioluminescent signal [2, 12]: 108 ± 9.8% | residual bioluminescent signal [2, 13]: 118 ± 11% | residual bioluminescent signal [2, 14]: 109 ± 13%
